For 23 molecules, residual activity results are on record in ChEMBL document CHEMBL2218924, “A broad activity screen in support of a chemogenomic map for kinase signalling research and drug discovery” (Biochem J, 2013).

The residual activity is the signal under treatment as a percentage of the control signal.

In one experiment the target is Protein kinase C delta type (Homo sapiens) (UniProt Q05655). The conditions noted are these: at 1 µM.
Sequence of Protein kinase C delta type (Homo sapiens) (Q05655 whole entry, looked up): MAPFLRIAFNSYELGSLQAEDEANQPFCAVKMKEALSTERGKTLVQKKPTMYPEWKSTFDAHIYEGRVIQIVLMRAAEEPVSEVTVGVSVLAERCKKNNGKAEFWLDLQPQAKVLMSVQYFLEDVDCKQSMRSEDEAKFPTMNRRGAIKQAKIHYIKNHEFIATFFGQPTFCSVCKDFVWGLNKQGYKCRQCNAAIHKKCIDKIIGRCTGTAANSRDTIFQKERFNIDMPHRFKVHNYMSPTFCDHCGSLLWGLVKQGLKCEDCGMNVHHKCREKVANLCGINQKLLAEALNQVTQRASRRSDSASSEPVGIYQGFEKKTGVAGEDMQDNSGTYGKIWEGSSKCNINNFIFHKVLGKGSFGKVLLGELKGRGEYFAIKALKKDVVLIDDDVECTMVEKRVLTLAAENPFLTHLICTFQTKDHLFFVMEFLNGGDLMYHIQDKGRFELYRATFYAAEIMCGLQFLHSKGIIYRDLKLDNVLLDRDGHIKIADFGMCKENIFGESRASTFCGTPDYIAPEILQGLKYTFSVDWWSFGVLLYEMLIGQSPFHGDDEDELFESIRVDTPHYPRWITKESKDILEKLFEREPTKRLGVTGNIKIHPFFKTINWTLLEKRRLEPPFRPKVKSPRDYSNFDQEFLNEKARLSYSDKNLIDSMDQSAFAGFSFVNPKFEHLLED
For the molecule `Oc1cccc(-c2nc(N3CCOCC3)c3oc4ncccc4c3n2)c1`, the residual activity turned out to be 94%.

In the case of `NC(=O)Nc1sc(-c2ccc(F)cc2)cc1C(N)=O`, the residual activity turned out to be 78%.

`Cn1sc(=O)n(Cc2ccccc2)c1=O`: the residual activity came to 87%.

For `CCOC(=O)c1c(C)[nH]c(/C=C2\C(=O)Nc3ccccc32)c1C`, the residual activity is 96%.

For `Nc1ncnc2[nH]nc(Nc3ccc(F)cc3)c12`, the residual activity came to 104%.

For `O=C1Nc2ccc(Cl)cc2/C1=C/c1cc(Cl)c(O)c(Cl)c1`, the residual activity is 100%.

As to `COc1cc2c(cc1OC)-c1n[nH]c(Nc3cccc(F)c3)c1C2`, the residual activity came to 102%.

Consider `O=C1NC(=O)c2c1c1c3ccccc3[nH]c1n1cncc21`, for which the residual activity is 79%.

For `CC(C)(C)n1nc(Cc2cccc3ccccc23)c2c(N)ncnc21`, the residual activity came to 101%.

Consider `CCCC(=O)Oc1ccc2[nH]c(C(=O)c3cc4ccccc4[nH]3)cc2c1`, for which the residual activity turned out to be 101%.

Take `Nc1ncnc2c1c(-c1ccc(Oc3ccccc3)cc1)cn2C1CCCC1`: the residual activity was 94%.

As for `COc1cc2nccc(Oc3ccc(NC(=S)NC(=O)c4ccccc4C)cc3)c2cc1OC`, the residual activity turned out to be 98%.

Take `NCCNc1ncc(C(N)=O)c(Nc2cccc(C(F)(F)F)c2)n1`: the residual activity came to 75%.

As for `COc1cc2ncnc(Nc3cccc(Cl)c3)c2cc1OC`, the residual activity came to 104%.

Regarding `COc1ccc2c(c1)c(C1=C(c3c[nH]c4ccccc34)C(=O)NC1=O)cn2CCCN(C)C`, the residual activity amounted to 3%.

With `CC(C)(C)c1nc2c3ccc(F)cc3c3c(=O)[nH]ccc3c2[nH]1`, the residual activity turned out to be 54%.

For `O=C1NC(=O)C(c2c[nH]c3ccccc23)=C1c1c[nH]c2ccccc12`, the residual activity worked out at 31%.

In the case of `O=C(c1cc2cc(O)ccc2[nH]1)c1cc2cc(O)ccc2[nH]1`, the residual activity was determined as 100%.

Consider `O=C(O)/C=C/c1cc(Br)c(Br)c(Br)c1Br`, for which the residual activity was found to be 100%.

As to `Nc1ncnc2c1cnn2-c1ccccc1`, the residual activity is 99%.

Another experiment has the same target. The note with it: at 10 µM.
In the case of `NC(=O)Nc1sc(-c2ccc(F)cc2)cc1C(N)=O`, the residual activity was 31%.

As for `Cn1sc(=O)n(Cc2ccccc2)c1=O`, the residual activity stood at 45%.

Consider `Nc1ncnc2[nH]nc(Nc3ccc(F)cc3)c12`, for which the residual activity is 91%.

Turning to `O=C1Nc2ccc(Cl)cc2/C1=C/c1cc(Cl)c(O)c(Cl)c1`, the residual activity turned out to be 100%.

Consider `COc1cc2c(cc1OC)-c1n[nH]c(Nc3cccc(F)c3)c1C2`, for which the residual activity came to 106%.

Consider `CCCCc1c(-c2ccc(OC)cc2)[nH]c2nccnc12`, for which the residual activity is 106%.

Regarding `O=C1NC(=O)c2c1c1c3ccccc3[nH]c1n1cncc21`, the residual activity was found to be 70%.

`CCN(CC)CCNC(=O)c1c(C)[nH]c(/C=C2\C(=O)Nc3ccc(Cl)cc32)c1C`: the residual activity is 68%.

Take `CC(C)(C)n1nc(Cc2cccc3ccccc23)c2c(N)ncnc21`: the residual activity was 106%.

With `Nc1ncnc2c1c(-c1ccc(Oc3ccccc3)cc1)cn2C1CCCC1`, the residual activity stood at 100%.

As for `COc1cc2nccc(Oc3ccc(NC(=S)NC(=O)c4ccccc4C)cc3)c2cc1OC`, the residual activity was found to be 101%.

`NCCNc1ncc(C(N)=O)c(Nc2cccc(C(F)(F)F)c2)n1`: the residual activity came out at 28%.

`COc1cc2ncnc(Nc3cccc(Cl)c3)c2cc1OC`: the residual activity came to 109%.

In the case of `CN(C)S(=O)(=O)c1ccc2c(c1)/C(=C/c1cc3c([nH]1)CCCC3)C(=O)N2`, the residual activity turned out to be 121%.

On to `COc1ccc2c(c1)c(C1=C(c3c[nH]c4ccccc34)C(=O)NC1=O)cn2CCCN(C)C`, for which the residual activity is -1%.

Regarding `CC(C)(C)c1nc2c3ccc(F)cc3c3c(=O)[nH]ccc3c2[nH]1`, the residual activity turned out to be 63%.

`O=C1NC(=O)C(c2c[nH]c3ccccc23)=C1c1c[nH]c2ccccc12`: the residual activity stood at 5%.

With `O=C(c1cc2cc(O)ccc2[nH]1)c1cc2cc(O)ccc2[nH]1`, the residual activity stood at 83%.

In the case of `O=C(O)/C=C/c1cc(Br)c(Br)c(Br)c1Br`, the residual activity is 96%.

Regarding `Nc1ncnc2c1cnn2-c1ccccc1`, the residual activity came to 97%.
